# Smad3 FoxH1 inh = inhibitors of human Smad3 transcription factor binding; inhibition, % at 25 µM; 88,000 compounds, 0.29% hits; TR-FRET Smad3/Dy647-FoxH1 peptide binding, europium anti-His; AID 630;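 active = compounds that reduce the energy-transfer binding signal between the protein and its labelled peptide by more than half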;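 note: 0% = Smad3 plus labelled peptide maximal FRET and 100% = peptide-only background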
# sEH inhibitor = blocks human soluble epoxide hydrolase activity; P34913; recombinant human sEH enzymatic activity assay; inhibition, % at 2 µM; 91,000 compounds, 0.34% hits; in the data active = inhibition above about 80%
# Target sequence (P34913 whole entry, looked up): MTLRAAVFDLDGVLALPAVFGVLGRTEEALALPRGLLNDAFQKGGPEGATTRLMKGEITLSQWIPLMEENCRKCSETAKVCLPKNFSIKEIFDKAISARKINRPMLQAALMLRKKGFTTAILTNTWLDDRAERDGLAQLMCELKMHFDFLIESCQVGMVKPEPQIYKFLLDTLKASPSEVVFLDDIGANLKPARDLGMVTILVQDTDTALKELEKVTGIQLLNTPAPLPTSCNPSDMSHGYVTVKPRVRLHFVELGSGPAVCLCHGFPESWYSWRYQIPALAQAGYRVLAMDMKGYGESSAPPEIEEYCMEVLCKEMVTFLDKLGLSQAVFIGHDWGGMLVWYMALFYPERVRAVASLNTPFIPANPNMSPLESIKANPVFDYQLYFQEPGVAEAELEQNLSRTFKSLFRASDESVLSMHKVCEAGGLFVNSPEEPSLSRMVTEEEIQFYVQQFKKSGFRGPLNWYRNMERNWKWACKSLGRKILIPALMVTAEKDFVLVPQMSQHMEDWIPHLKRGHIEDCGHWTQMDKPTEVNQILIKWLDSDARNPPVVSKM
# sEH activator = activators of human soluble epoxide hydrolase | activation, % at 2 µM | purified human sEH enzymatic activity, activator screen | AID 717 | 91,000 compounds, 0.04% hits; in the data active = activation above about 37%
# Numbers without * were called inactive; / = no result given; [ ] = another dose, or the depositor's remark. Rows were chosen to be rich in hits. Some 0.45% of all compounds tested hit in one or more screens of this group.
SMILES,Smad3 FoxH1 inh,sEH inhibitor,sEH activator
Cn1c(=O)c2c(nc(N/N=C/c3ccccc3C(=O)O)n2C)n(C)c1=O,10,/,/
O=C(c1ccc2c(=O)n(Cc3ccc4c(c3)OCO4)c(=S)[nH]c2c1)N1CCCCC1,-12,82*,-82
CCCCOc1cccc(/C=N/NC(=O)c2csc(C)c2C)c1,/,82*,-82
NC(CSS(=O)(=O)O)=N[C@H]1C[C@H]2CC[C@@H]1C2,15,/,/
O=C(O)[C@H]1CCCN1Cc1c[nH]c2ccccc12,-2,/,/
CN(Cc1cc(C(C)(C)C)cc(Br)c1O)Cc1cc(C(C)(C)C)cc(Br)c1O,96*,/,/
CCN1CCCCC(=N/O)/C(=N\O)CCCC1,3,/,/
COc1ccccc1NS(=O)(=O)c1cccc(C(=O)N/N=C(\C)c2ccc(-n3ccnc3)cc2)c1,/,82*,-82
O=C(O)[C@H]1CCCN1Cc1ccc2c(c1)OCO2,-5,/,/
COc1cccc(CNC(=O)C2CCC(CNS(=O)(=O)c3cccc4nsnc34)CC2)c1 (stereo not drawn),8,80*,-80
COCCNC(=O)CN1CCC(NC(=O)Nc2ccc(C(F)(F)F)cc2)CC1,13,89*,-89
CC1(C)OC[C@@H]2O[C@H](n3cnc4c(N)nc(Cl)nc43)[C@H](OS(C)(=O)=O)[C@H]2O1,37,/,/
O=C(NCCCN1CCCCCC1)c1ccc(CS(=O)(=O)Cc2ccccc2F)o1,69*,-14,17
O=C(O)[C@@H]1[C@H](C(=O)O)[C@@H]2C(=O)C=C[C@H]1N2Cc1ccccc1,8,/,/
Cc1ccc(N(CC(=O)NC2CCCCC2)C(=O)c2ccc(C)s2)cc1,/,81*,-80
Nc1nccc(Nc2ccc(S(N)(=O)=O)cc2)n1,4,/,/
C[C@H]1C[C@@H]2[C@@H]3CCC4=CC(=O)C=C[C@@]4(C)[C@@]3(F)[C@H](O)C[C@@]2(C)[C@]1(O)C(=O)COP(=O)(O)O,8,/,/
CC(=O)NCc1ccc2[nH]c(C)cc2c1,-2,/,/
COC(=O)c1ccc(CSc2ncnc3ccccc23)o1,2,-5,3
COCCCNC(=O)CCCn1c(=O)[nH]c2ccccc2c1=O,0,0,1
COc1ccc(CC(=O)NC2CCN(Cc3nnnn3C(C)(C)C)CC2)cc1OC,3,15,-14
CCn1c(=O)cc(SCC(=O)NCC2CCCO2)c2ccccc21 (stereo not drawn),30,-5,6
O=C(CCCOc1ccccc1)Nc1ccc(Br)cc1,/,76,-77
COc1ccccc1CNC(=O)c1c(N)n(CCCN2CCOCC2)c2nc3ccccc3nc12,/,-108,117*
CCN1CCCC1CNC(=O)CSc1cc(=O)n(C)c2cc(Cl)ccc12 (stereo not drawn),53*[fluorescence artefact?],/,/
SMILES,Smad3 FoxH1 inh,sEH inhibitor,sEH activator
C[C@@]12CC[C@H]3c4ccc(OCC(=O)O)cc4CC[C@@H]3[C@H]1CCC2=O,-12,/,/
CCN(CCO)C[C@@H]1CCC[C@@H]2CCCC[C@H]21,0,/,/
CCn1cc(C(=O)Nc2cccc(C(=O)OC)c2)c(=O)c2ccc(C)nc21,-14,/,/
CC1(C)[C@@H]2CC[C@@](C)(C2)[C@@H]1OC(=O)c1ccccc1C(=O)O,1,/,/
CC(C)(C)n1nnnc1CN1CCC(NC(=O)NC2CCCCC2)CC1,1,97*,-97
O=C(NC1CC2CCCC(C1)N2C1CC1)NC12CC3CC(CC(C3)C1)C2 (stereo not drawn),-4,99*,-99
Brc1ccccc1OCCOCCOc1cccc2cccnc12,/,-11,8
O=[N+]([O-])c1ccccc1N=Nc1c(O)[nH]c2ccc(S(=O)(=O)O)cc12,63*,/,/
O=C(O)c1c(Cl)c(Cl)c(Cl)c(Cl)c1C(=O)Nc1ccc2cn[nH]c2c1,-3,/,/
O=C(CN1CCC(NC(=O)c2ccco2)CC1)Nc1cccc2ccccc12,4,7,-4
O=C1[C@@H]2[C@H](C(=O)N1CN1CCSCC1)[C@H]1[C@@H]3C=C[C@@H]([C@@H]4C(=O)N(CN5CCSCC5)C(=O)[C@@H]34)[C@@H]21,-3,/,/
O=C(O)/C=C(/CC(=O)O)C(=O)O,14,/,/
CC1=C(CC[C@H](C)CO)O[C@@H]2C[C@@H]3[C@H]4CC[C@H]5C[C@@H](O)CC[C@]5(C)[C@@H]4CC(=O)[C@@]3(C)[C@H]12,99*,/,/
CS(=O)(=O)Nc1ccc(Nc2c3ccccc3nc3ccccc23)cc1,58*,/,/
O=C(CSc1nc2ccccc2s1)c1sc2sc3ccccc3[n+]2c1O,96*,/,/
O=C(O)CCc1nc2ccccc2n(CCc2ccccc2)c1=O,6,8,-8
C[C@@]12CC[C@H]3c4ccc(OP(=O)(O)O)cc4CC[C@@H]3[C@H]1CCC2=O,-8,/,/
Cc1nc(/N=C\N(C)C)sc1C(=O)Nc1ccccc1,-11,4,-2
O=C(O)c1ccccc1C(=O)Nc1cc2c(cc1Br)-c1ccccc1C2=O,101*,/,/
Nc1ccn([C@H]2O[C@H](COC(=O)C34CC5CC(CC(C5)C3)C4)[C@@H](O)[C@@H]2O)c(=O)n1,-1,/,/
Nc1c(C(=O)NCc2ccc3c(c2)OCO3)c2nc3ccccc3nc2n1CCCN1CCOCC1,19,/,/
Cc1ccc(S(=O)(=O)N=Nc2c(O)[nH]c3ccccc23)cc1,-4,4,-2
CN(C)/C=N/c1ncc(C(=O)c2ccc3ccccc3c2)s1,/,-49,48*
CC1CC(C)CN(C(=O)c2ccc3c(=O)n(Cc4ccc5c(c4)OCO5)c(=S)[nH]c3c2)C1 (stereo not drawn),5,85*,-84
O=C(Cc1ccc(Cl)cc1)Nc1ccc(N2CCN(C(=O)c3ccco3)CC2)c(Cl)c1,6,86*,-86
SMILES,Smad3 FoxH1 inh,sEH inhibitor,sEH activator
O=C(CSc1nc2ccccc2s1)CSc1nc2ccccc2s1,14,-14,12
Cc1cc(Cc2cc(C)cc(C(C)(C)C)c2O)c(O)c(Cc2cc(C)cc(C(C)(C)C)c2O)c1,34,/,/
C[C@@H]1Oc2ccc(C(=O)C[C@@H](C(=O)O)c3ccc4c(c3)OCO4)cc2O1,-5,/,/
Oc1c(C(O)(c2ccccc2)c2ccc3ccccc3c2O)ccc2ccccc12,18,/,/
Cc1ccc(OCC(=O)Nc2ccc(O)c(C(=O)O)c2)cc1C,8,-10,10
C[C@@H](CNC(N)=O)NC(N)=O,-19,/,/
CCOC(=O)c1sc(NC(=O)c2ccc(Cl)s2)cc1C,14,91*,-91
O=C(O)[C@@H]1[C@H](C(=O)NCc2ccccn2)[C@@H]2C=C[C@H]1O2,-2,/,/
CCCOC(=O)c1ccc(NC(=O)c2cn(CC)c3nc(C)ccc3c2=O)cc1,61*[fluorescence artefact?],5,-4
O=C(N[C@]1(C(=O)O)C[C@H]1c1ccccc1)c1ccccc1,8,/,/
C[C@@]12CCC(=O)C=C1CC[C@H]1[C@H]2[C@@H](O)C[C@]2(C)[C@@H]1CC[C@@]2(O)C(=O)CO,-4,/,/
[Cu].c1ccc2c(c1)-c1nc-2nc2[n-]c(nc3nc(nc4[n-]c(n1)c1ccccc41)-c1ccccc1-3)c1ccccc21,-8,/,/
COc1ccccc1NS(=O)(=O)c1ccc(OC)c(OC)c1,-4,3,-1
CC(Cc1cccs1)NC(=O)Nc1ccc(Cl)cc1 (stereo not drawn),/,87*,-86
CN(C)CN1CSC(=S)N(CN(C)C)C1,40,/,/
CC(Cc1cccs1)NC(=O)Nc1ccc(Cl)c(Cl)c1 (stereo not drawn),-5,90*,-90
OC[C@H]1O[C@@H](O)[C@H](N=Cc2ccc3c(c2)OCO3)[C@@H](O)[C@@H]1O,-19,/,/
CCN(CCCNC(=O)CCCCn1c(=O)[nH]c2ccccc2c1=O)c1ccccc1,11,80*,-80

# Assay outcomes from PubChem BioAssay.
